Consider 54 compounds from PMC12431657, “Discovery and mechanistic insights of dibenzoylmethane as a broad spectrum inhibitor of coronavirus” (PLOS Pathogens, 2025).

The assay has as its system HCoV-OC43. Details: species or system RD; HTS, protection from HCoV-OC43 induced cell death, luminescent cell viability (CellCounting-Lite 2.0), inhibition rate. The conditions noted are these: 24 h post infection, 1 h compound pre-incubation, 10 µM, inhibitor.

Structures are written as SMILES. Counter-ions that a name gives are not always drawn. Like-named read-outs stand apart in the source and are kept apart here. In all, about 3,300 compounds went through this assay and about 60 (2%) showed an effect of 50% or more. The list comes from a sample in which strong results are over-represented; it also holds similar structures and randomly drawn compounds. Bridge positions count the residues as written; N and C are the ends. Square brackets hold non-standard residues; d marks the D form. Peptide text beside a SMILES is read from it. * marks the point of attachment. Ileψ(thiazoline)Cys = CC[C@H](C)[C@H](N)C1=N[C@H](C(=O)*)CS1; NMePhe(4-NMe2) = CN[C@@H](Cc1ccc(N(C)C)cc1)C(=O)O; Pip(4-oxo) = O=C1CCN[C@H](C(=O)O)C1; Picolinoyl(3-OH) = O=C(c1ncccc1O)*; Phg = N[C@H](C(=O)O)c1ccccc1; dOrn = NCCC[C@@H](N)C(=O)O; dAbu = CC[C@@H](N)C(=O)O

For `CC(=O)O[C@@H]1CC[C@@]2(C)[C@@H](CC[C@]3(C)[C@@H]2CC=C2[C@@H]4[C@@H](C)[C@H](C)CC[C@]4(C)CC[C@]23C)[C@@]1(C)C(=O)O` [3-Acetyl-beta-boswellic acid], the “OC43 Inhibition rate” value came to 66.7%.
On the same count and under the same terms, the result for `CC(=O)O[C@@H]1CC[C@@]2(C)[C@@H](CC[C@]3(C)[C@@H]2[C@H](O)C=C2[C@@H]4[C@@H](C)[C@H](C)CC[C@]4(C)CC[C@]23C)[C@@]1(C)C(=O)O` [3-O-Acetyl-11-hydroxy-beta-boswellic acid] reads 15.2%; that for `C[C@H]1[C@H](C)CC[C@]2(C)CC[C@]3(C)C(=CC[C@@H]4[C@@]5(C)CC[C@@H](O)[C@](C)(C(=O)O)[C@@H]5CC[C@]43C)[C@H]12` [β-Boswellic acid], -0.2%.
For `C[C@H](CCC(=O)NCC(=O)O)[C@H]1CC[C@H]2[C@@H]3CC[C@@H]4C[C@H](O)CC[C@]4(C)[C@H]3C[C@H](O)[C@]12C` [Glycodeoxycholic acid (monohydrate)], the “OC43 Inhibition rate” value (OC43 Inhibition rate, 24 h) was -0.8%.
As to `CCCCCCCC/C=C\CCCCCCCCCCCCCC(=O)O` [Nervonic acid], the “OC43 Inhibition rate” value is -2.1%.
Same read-out and setting: the same measure for `CC(=O)N[C@H](C(=O)O)C(C)C` [Acetylvaline]: -0.2%; for `COc1ccc2c(c1OC)CN(C)c1c-2ccc2cc3c(cc12)OCO3` [Dihydrochelerythrine]: 1.4%.
The same measure, in the same setting: the result for `O=c1cc(-c2ccccc2)oc2c(O)c(O)ccc12` [7,8-Dihydroxyflavone] reads 0.2%; that for `O=c1cc(-c2ccccc2)oc2c1ccc1ccccc12` [Alpha-Naphthoflavone], 65.1%.
In the case of `O=c1cc(-c2ccccc2)oc2ccccc12` [Flavone], the “OC43 Inhibition rate” value was found to be 0.3%.
Regarding `CC(C)=CCC[C@](C)(O[C@@H]1O[C@H](CO)[C@@H](O)[C@H](O)[C@H]1O)[C@H]1CC[C@]2(C)[C@@H]1[C@H](O)C[C@@H]1[C@@]3(C)CC[C@H](O)C(C)(C)[C@@H]3[C@@H](O[C@@H]3O[C@H](CO)[C@@H](O)[C@H](O)[C@H]3O[C@@H]3OC[C@@H](O)[C@H](O)[C@H]3O)C[C@]12C` [Notoginsenoside R1], the “OC43 Inhibition rate” value is 0.5%.
For the compound `N[C@@H](Cc1c[nH]cn1)C(=O)O` [L-Histidine (hydrochloride hydrate)], the “OC43 Inhibition rate” value (OC43 Inhibition rate, 24 h) was found to be 2.4%.
As for `CC[C@H]1NC(=O)[C@@H](NC(=O)c2ncccc2O)[C@@H](C)OC(=O)[C@H](c2ccccc2)NC(=O)[C@@H]2CC(=O)CCN2C(=O)[C@H](Cc2ccc(N(C)C)cc2)N(C)C(=O)[C@@H]2CCCN2C1=O` [Pristinamycin IA] ({Picolinoyl(3-OH)}-T[dAbu]P[NMePhe(4-NMe2)][Pip(4-oxo)][Phg]; ester 1-C), the “OC43 Inhibition rate” value amounted to 1.7%.
For `NCCCCNCCCN` [Spermidine], for the setting “OC43 Inhibition rate, 24 h”, the “OC43 Inhibition rate” value is reported as -0.8%.
For the compound `COc1cc(O)cc2oc(-c3ccc(O)c(O)c3)c(O)c(=O)c12` [Azaleatin], the “OC43 Inhibition rate” value stood at 7.4%.
Regarding `COc1ccc2cc3n(c(=O)c2c1OC)CCc1cc2c(cc1-3)OCO2` [Oxyberberine], the “OC43 Inhibition rate” value turned out to be 58.7%.
On the same count and under the same terms, the same measure for `COc1cc2c(cc1OC)-c1cc3ccc4c(c3c(=O)n1CC2)OCO4` [8-Oxoepiberberine]: 10.1%; for `O=c1c2c3c(ccc2cc2n1CCc1cc4c(cc1-2)OCO4)OCO3` [8-Oxocoptisine]: -0.2%; for `OC[C@H]1O[C@@H](Oc2cc(/C=C/c3cc(O)cc(O)c3)ccc2O)[C@H](O)[C@@H](O)[C@@H]1O` [Piceatannol 3'-O-glucoside]: 2%.
Same read-out and setting: the same measure for `CC(C)=CCC12Oc3cc(O)ccc3C1(O)Oc1cc(O)c([C@H]3C=C(C)C[C@@H](c4ccc(O)cc4O)[C@@H]3C(=O)c3ccc(O)cc3O)c(O)c1C2=O` (stereo partly drawn) [Sanggenon D]: 42.1%.
Same read-out and setting: the same measure for `CN[C@@H](C)[C@H]1[C@H](O)C[C@@]2(C)[C@@H]3CC[C@H]4C(C)(C)[C@@H](NC)CC[C@@]45C[C@@]35CC[C@]12C` [Cyclovirobuxine D]: 109.3%; for `CC(C)(O)[C@@H]1CC[C@](C)([C@H]2[C@@H](O)C[C@@]3(C)[C@@H]4C[C@H](O)[C@H]5C(C)(C)[C@@H](O)CC[C@@]56C[C@@]46CC[C@]23C)O1` [Cycloastragenol]: 0.7%; for `CC(C)(O)[C@H]1CC[C@@](C)([C@H]2[C@@H](O)C[C@@]3(C)[C@@H]4C[C@H](O)[C@H]5C(C)(C)[C@@H](O)CC[C@@]56C[C@@]46CC[C@]23C)O1` [Cyclogalegenin]: 8.4%.
For the compound `NCC(O)c1ccccc1` (stereo not drawn) [2-Amino-1-phenylethanol], the “OC43 Inhibition rate” value was 0%.
Consider `O=C(O)c1ccc(O)cc1` [4-Hydroxybenzoic acid], for which the “OC43 Inhibition rate” value is given as 0.1%.
Still for that read-out and setting: the result for `C[C@@H](O)CO` [(R)-(-)-1,2-Propanediol] reads -0.2%; that for `COc1cc(CNC(=O)CCCC/C=C/C(C)C)ccc1O[C@@H]1O[C@H](CO)[C@@H](O)[C@H](O)[C@H]1O` [Capsaicin β-D-glucopyranoside], 0.3%.
The same measure, in the same setting: the result for `CC1=CC(=O)[C@@H]2C[C@H]1C2(C)C` [Verbenone] reads -0.2%.
Still for that read-out and setting: the same measure for `C=C1[C@@H](O)[C@]2(O)OC[C@]34[C@H]2[C@@]2(C)[C@H](O)C(=O)C=C(C)[C@@H]2C[C@H]3OC(=O)[C@H](O)[C@@]14O` [Eurycomanone]: 54.5%; for `O=C(O)c1ccncc1` [Isonicotinic acid]: -0.2%; for `O=C(O)C(CO)c1ccccc1` (stereo not drawn) [Tropic acid]: 0.5%.
Regarding `CCC(C)(C)C(=O)O[C@H]1C[C@@H](C)C=C2C=C[C@H](C)[C@H](CC[C@@H](O)C[C@@H](O)CC(=O)O)[C@H]21` [Simvastatin acid (ammonium)], the “OC43 Inhibition rate” value is given as 5%.
As for `CCCCCCCCCC(=O)N[C@@H](Cc1c[nH]c2ccccc12)C(=O)N[C@H](CC(N)=O)C(=O)N[C@@H](CC(=O)O)C(=O)N[C@@H]1C(=O)NCC(=O)N[C@@H](CCCN)C(=O)N[C@@H](CC(=O)O)C(=O)N[C@H](C)C(=O)N[C@@H](CC(=O)O)C(=O)NCC(=O)N[C@H](CO)C(=O)N[C@@H]([C@H](C)CC(=O)O)C(=O)N[C@@H](CC(=O)c2ccccc2N)C(=O)O[C@@H]1C` [Daptomycin], the “OC43 Inhibition rate” value was found to be 62.7%.
Same read-out and setting: the result for `CC[C@H](C)[C@H](N)C1=N[C@H](C(=O)N[C@@H](CC(C)C)C(=O)N[C@H](CCC(=O)O)C(=O)N[C@H](C(=O)N[C@H]2CCCCNC(=O)[C@H](CC(N)=O)NC(=O)[C@@H](CC(=O)O)NC(=O)[C@H](Cc3cnc[nH]3)NC(=O)[C@@H](Cc3ccccc3)NC(=O)[C@H]([C@@H](C)CC)NC(=O)[C@@H](CCCN)NC2=O)[C@@H](C)CC)CS1` [Bacitracin] ({Ileψ(thiazoline)Cys}-L[dE]IK[dOrn]I[dF]H[dD]N; lactam 4-C) reads -0.3%; that for `CC(C)[C@@H]1NC(=O)CNC(=O)[C@H](C)NC(=O)[C@H](Cc2c[nH]c3ccccc23)NC(=O)[C@H](C)NC1=O` [Segetalin B] (cyclo(AGVAW)), -0.5%; that for `CN1C[C@@H]2C[C@H](C1)c1cccc(=O)n1C2` [N-Methylcytisine], -2.8%.
Same read-out and setting: the same measure for `C=C1CCOC1=O` [Tulipalin A]: 28.2%; for `Oc1ccc2ccc3cccc4ccc1c2c34` [1-Hydroxypyrene]: 16.8%; for `CC1(C)[C@@H](O)CC[C@]2(C)[C@H]3CC=C4[C@@H]5C[C@@]6(C)C[C@H](OC6=O)[C@]5(C)CC[C@@]4(C)[C@]3(C)CC[C@@H]12` [Wilforlide A]: 0.1%.
The same measure, in the same setting: the same measure for `O=C(N[C@@H](Cc1ccccc1)C(=O)N[C@H](CO)Cc1ccccc1)c1ccccc1` [Aurantiamide]: 1%.
For `COc1c(CC=C(C)C)c(O)cc2oc(=O)c3c4ccc(O)cc4oc3c12` [Neoglycyrol], the “OC43 Inhibition rate” value is recorded as 113.3%.
On the same count and under the same terms, the result for `CC(C)=CCc1cc2c(cc1O)oc(=O)c1c3ccc(O)cc3oc21` [Psoralidin] reads 0%.
Still for that read-out and setting: the same measure for `COc1c(CC=C(C)C)c(O)cc2oc(=O)c(-c3ccc(O)cc3O)cc12` [Glycycoumarin]: 0.9%.
Still for that read-out and setting: the same measure for `Cc1c(C)c2c(c(C)c1O)CC[C@@](C)(CCCC(C)CCCC(C)CCCC(C)C)O2` (stereo in doubt) [rel-α-Vitamin E]: 5.5%.
Take `CC1(C)CC[C@]2(C(=O)O[C@@H]3O[C@H](CO)[C@@H](O)[C@H](O)[C@H]3O)CC[C@]3(C)C(=CC[C@@H]4[C@@]5(C)CC[C@H](O[C@@H]6O[C@H](C(=O)O)[C@@H](O[C@@H]7O[C@@H](CO)[C@H](O)[C@H]7O)[C@H](O)[C@H]6O)C(C)(C)[C@@H]5CC[C@]43C)[C@@H]2C1` [Araloside A]: the “OC43 Inhibition rate” value is listed as 1.5%.
Still for that read-out and setting: the result for `COc1cc2oc(-c3ccccc3)cc(=O)c2c(OC)c1OC` [5,6,7-Trimethoxyflavone] reads 0.1%.
Same read-out and setting: the result for `COc1c(C)c2c(c(O)c1C/C=C(\C)CCC(=O)O)C(=O)OC2` [Mycophenolic acid] reads 36.2%; that for `COc1cc(-c2c3c(c(O)c4cc5c(cc24)OCO5)COC3=O)cc(OC)c1OC` [Tetradehydropodophyllotoxin], 1%.
Still for that read-out and setting: the result for `COC(=O)CC/C(C)=C/Cc1c(O)c2c(c(C)c1OC)COC2=O` [Methyl mycophenolate] reads 61.8%.
Turning to `O=C(O)c1cn[nH]c1` [4-Carboxypyrazole], the “OC43 Inhibition rate” value amounted to 0.1%.
Consider `C=C(C(=O)O)[C@@H]1CC[C@@H](C)[C@@H]2CCC(C)=C[C@@H]21` [Artemisic acid], for which the “OC43 Inhibition rate” value turned out to be 4.6%.
On to `Cc1ncc(C[n+]2csc(CCO)c2C)c(N)n1` [Thiamine monochloride], for which the “OC43 Inhibition rate” value (OC43 Inhibition rate, 24 h) was found to be 2.4%.
In the case of `C[S@@+]([O-])CCCCN=C=S` [(R)-sulforaphane], the “OC43 Inhibition rate” value came out at 71.2%.
Take `CC1=CCCC(C)(C)[C@H]1/C=C/C(C)=C/C=C/C(C)=C/C=C/C=C(C)/C=C/C=C(C)/C=C/C1=C(C)CCCC1(C)C` [α-Carotene]: the “OC43 Inhibition rate” value stood at 19.1%.
